Measured values reported in PubChem BioAssay (EPA / NIEHS).
Where “and” joins values, the source holds several entries; their conditions need not be identical. Equal values may be shown once. The source holds several records for some structures; these can differ, active in one and inactive in another. Calls of active or inactive are those of the source. Rule for the calls: active = hit-call score of the fitted dose curve at least 0.9, where 1 is the maximum; inactive = score below 0.9.

Read-out: Tumor necrosis factor (Homo sapiens) (UniProt P01375)
Assay: BSK_BT_xTNFa: BioMAP Diversity Plus: BT Assay for Tumor necrosis factor alpha (TNF-alpha) Biomarker Activity (AID 2284230)
Conditions: primary human B cells with PBMC
Protocol: BSK_BT is a cell-based, multiplexed-readout assay that uses B cell and peripheral blood mononuclear cells, a human vascular primary cell co-culture, with measurements taken at 24 hours after chemical dosing in a microplate: 96-well plate.BSK_BT_xTNFa is an assay component of the BSK_BT assay. It measures secreted TNF-alpha related to regulation of gene expression using LumineX xMAP technology.Data from the assay component BSK_BT_xTNFa was analyzed at the endpoint, BSK_BT_xTNFa, in the positive analysis fitting direction relative to DMSO as the negative control and baseline of activity. Using a type of cytokine quantitation reporter, gain or loss-of-signal activity can be used to understand protein changes. To generalize the intended target to other relatable targets, this assay endpoint is annotated to the 'cytokine' intended target family, where the subfamily is 'inflammatory factor'.
The levels of cell surface (or secreted, indicated by the prefix "s") biomarker endpoints were measured by ELISA. Overt cytotoxicity to cells in confluent adherent cultures (all systems other than the BT system) was assessed by measuring total protein levels using sulforhodamine B (SRB) staining in parallel cultures at the time of biomarker measurements, indicated as SRB endpoints. For proliferation assays for adherent cell types, individual cell types are cultured at sub-confluence and relative cell numbers quantified by SRB staining at time points optimized for each system (48 h: 3C and CASM3C systems; 72 h: BT and HDF3CGF systems; 96 h: SAg system). SRB was performed by staining cells with 0.1% SRB after fixation with 10% TCA and reading wells at 560 nm.Viability and proliferation of PBMC (T cells) was quantified by Alamar Blue reduction for the SAg and BT systems. For PBMC viability (referred to as PBMC Cytotoxicity within the assay endpoint names), cells were plated (75,000/well in a 96-well plate) and then chemical samples added for 1 h before addition of activators, SEB and TSST-1 (20 ng/mL final concentration each). Cells were incubated for 90 h. Then, Alamar Blue (20 uL/well) (Invitrogen, Cat DAL1100) was added for 6 h, and the plates were read with a fluorescence microplate reader at 546/580 nm (excitation/emission). For PBMC proliferation, cells were plated and activated as above but incubated for only 16 h prior to addition of Alamar Blue. Plates were read after 6 h.

Tumor necrosis factor (Homo sapiens), sequence (P01375 whole entry, looked up): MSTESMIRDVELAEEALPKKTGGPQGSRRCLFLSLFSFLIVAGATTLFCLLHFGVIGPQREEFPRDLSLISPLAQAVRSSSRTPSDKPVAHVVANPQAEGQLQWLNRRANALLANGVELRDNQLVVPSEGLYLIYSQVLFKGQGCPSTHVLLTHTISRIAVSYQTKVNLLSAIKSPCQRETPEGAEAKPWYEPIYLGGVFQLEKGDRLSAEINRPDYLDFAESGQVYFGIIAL

Compound	outcome	AC50
CCc1c(Br)c(Br)c(Br)c(Br)c1Br	inactive	–
O=S(=O)(OCC(F)F)C(F)(F)F	inactive	1.01 µM (active)
O=C(O)C(F)(F)C(F)(F)F	inactive	–
FC(F)(F)C(F)(F)C(F)(F)C(F)(F)CCI	inactive	–
OCCCC(F)(F)C(F)(F)C(F)(F)C(F)(F)C(F)(F)C(F)(F)C(F)(F)F	–	20.2 µM (active) and 23 µM (active)
CCCCCCC(C)OC(=O)CCCCC(=O)OC(C)CCCCCC (stereo not given)	inactive	–
C=CC(=O)OCC(F)(F)C(F)(F)C(F)(F)C(F)(F)C(F)(F)C(F)(F)C(F)(F)F	inactive	44.7 µM (active)
O=S(=O)(OCCOC(F)(F)F)C(F)(F)F	inactive	–
N=C(N)C(F)(F)C(F)(F)C(F)(F)C(F)(F)C(F)(F)C(F)(F)C(F)(F)F	inactive	45.5 µM (active)
OCC(F)(F)C(F)(F)C(F)(F)C(F)(F)C(F)(F)C(F)F	inactive	–
FC(F)(F)C(F)(F)C(F)(F)C(F)(F)C(F)(F)C(F)(F)C(F)(F)I	inactive	–
O=C(O)C(F)(F)C(F)(F)C(F)(F)C(F)(F)F	inactive	–
C#C[C@]1(O)CC[C@H]2[C@@H]3CCc4cc(OC)ccc4[C@H]3CC[C@@]21C	–	20 µM (active)
CCCCCCCOC(=O)c1ccccc1C(=O)OCCCCCCC	inactive	–
C=C(C)C(=O)OCCC(F)(F)C(F)(F)C(F)(F)C(F)(F)C(F)(C(F)(F)F)C(F)(F)F	inactive	–
C=CC(F)(F)C(F)(F)C(F)(F)C(F)(F)C(F)(F)C(F)(F)C(F)(F)C(F)(F)F	inactive	–
COC(=O)CCC(F)(F)C(F)(F)C(F)(F)C(F)(F)F	inactive	–
CCCCCCCCC(F)(F)C(F)(F)C(F)(F)C(F)(F)C(F)(F)C(F)(F)F	inactive	–

Compound	outcome	AC50
O=C(O)C=C(C(F)(F)F)C(F)(F)F	–	30 µM (active) and 34.9 µM (active)
CC(CCl)OP(=O)(OC(C)CCl)OC(C)CCl (stereo not given)	inactive	–
C=CC(F)(F)C(F)(F)C(F)(F)C(F)(F)C(F)(F)C(F)(F)C(F)(F)C(F)(F)C=C	inactive	–
FC(F)(F)C(F)(F)C(F)(F)N(C(F)(F)C(F)(F)C(F)(F)F)C(F)(F)C(F)(F)C(F)(F)F	inactive	–
NC(=O)C(F)(F)C(F)(F)C(F)(F)C(F)(F)F	inactive	–
CC(C)(C)C(=O)CC(=O)C(F)(F)C(F)(F)C(F)(F)F	inactive	–
O=C(O)C(F)(OC(F)(F)C(F)(OC(F)(F)C(F)(OC(F)(F)C(F)(F)C(F)(F)F)C(F)(F)F)C(F)(F)F)C(F)(F)F (stereo not given)	inactive	–
C=CC(=O)OCC(F)(F)C(F)(F)C(F)(F)C(F)(F)COC(=O)C=C	–	9.76 µM (active) and 9.35 µM (active)
FC(F)(F)C(F)(F)C(F)(F)C(F)(F)C(F)(F)C(F)(F)C(F)(F)C(F)(F)F	inactive	–
O=C(O)C(F)(F)C(F)(F)C(F)(F)C(F)(F)C(F)(F)C(F)(F)C(F)(F)C(F)(F)C(F)(F)C(F)F	inactive	–
FC(F)(F)C(F)(F)C(F)(F)C(F)(F)C(F)(F)C(F)(F)C(F)(F)C(F)(F)CCS	inactive	–
Cc1ccc(S(=O)(=O)OCC(F)(F)C(F)(F)C(F)(F)C(F)(F)C(F)(F)C(F)F)cc1	inactive	–
CCO[Si](CCC(F)(F)C(F)(F)C(F)(F)C(F)(F)C(F)(F)C(F)(F)F)(OCC)OCC	inactive	–
CCCCOCCOCCOC(=O)CCCCC(=O)OCCOCCOCCCC	inactive	–
OCC(F)(F)C(F)(F)C(F)(F)C(F)(F)C(F)(F)C(F)(F)F	inactive	41.2 µM (active)
O=C(Cl)C(F)(F)C(F)(F)C(F)(F)C(F)(F)C(F)(F)C(F)(F)C(F)(F)C(F)(F)F	inactive	–
O=C(O)C(F)(F)C(F)(F)C(F)(F)C(F)(F)C(F)(F)C(F)(F)C(F)(F)C(F)(F)C(F)(F)C(F)(F)C(F)(F)C(F)(F)F	inactive	–
FC(F)(F)C(F)(F)C(F)(F)C(F)(F)C(F)(F)C(F)(F)CC1CO1 (stereo not given)	inactive	–
